A549 tox-1 – kills or reduces viability of A549 cells in Nrf2 counter-screen | A549 ARE-Fluc cells, CellTiter-Fluor viability, 18-24 h | Potency, µM (titrated, usually from 46 µM), hits mostly inhibitors | hit rate 0.16% among 390,000 | AID 504648
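A549 ARE-Fluc cells in 5% FBS OPTI-MEM, 5000 cells/well, rested 2 h then exposed to compounds in concentration-response for 18-24 h at 37 °C. Viability by CellTiter-Fluor fluorescence (Ex 405/Em 525) after 30 min; luciferase luminescence (BugLite, 15 min, RT) read afterwards.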
PINK1 expr mod – changes PINK1 expression | PINK1 immunofluorescence, high-content cytometry, 24 h | Potency, µM (titrated, usually from 76.6 µM), actives largely listed as activators | hit rate 0.2% among 410,000 | AID 624263; active = well fitted activation curve with a large enough effect; inconclusive = small, poorly fitted or top-dose-only effect; cell line not stated here; note: nearly all actives have a fitted effect of over 65% in size
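Stable cell line treated 24 h with compounds at 5 concentrations (CCCP controls), then fixed and immunostained for PINK1 plus nuclear and cell stains; PINK1 immunofluorescence quantified by laser-scanning microplate cytometry.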
Epigenetic reg – regulators of epigenetic silencing causing reporter derepression in mouse cells | Potency, µM (highest dose often 53.9 µM), actives largely listed as activators | murine LDR cells, GFP reporter derepression, 30 h | hit rate 0.2% among 280,000; note: nearly all actives have a fitted effect of over 60% in size
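GFP-positive cell count by laser-scanning cytometry (objects 20–120 um) after 30 h, 37 C compound exposure of murine LDR cells; reporter is CMV-GFP integrated at a silenced locus, inducible by HDAC or DNMT inhibitors.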
Nrf2 activator – activators of Nrf2 (ARE) signaling; AREc32 ARE-luciferase reporter (MCF7-derived line), luminescence, 24 h; Potency, µM (highest dose often 46.1 µM), actives largely listed as activators; hit rate 0.31% among 410,000; AID 624171; note: nearly all actives have a fitted effect of over 65% in size
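Quantitative high-throughput format: AREc32 reporter cells, 1000 per well, received compound by pin transfer and were incubated 24 hr at 37 deg C, 5% CO2, before Steady-Glo luminescence detection.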
Nrf2 inh – blocks Nrf2 signaling. A549 ARE-Fluc reporter, luciferase luminescence, 18-24 h. AID 504444. hit rate 2.1% among 360,000. Potency, µM (highest dose often 46 µM), hits mostly inhibitors; note: nearly all actives have a fitted effect of over 60% in size
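Nrf2 function is reported as luminescence of an ARE-controlled luciferase in A549 cells. Compounds were tested at several concentrations, and a CellTiter-Fluor read on the same wells flagged cytotoxicity.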
FLuc enzyme inh – firefly luciferase inhibition, Nrf2 hit validation. shares compounds with Nrf2 inh. purified firefly luciferase, luminescence inhibition. Potency, µM (series often up to 57.5 µM), actives largely listed as inhibitors. hit rate 4% among 1,400; note: nearly all actives have a fitted effect of over 65% in size
Target sequence (P08659 whole entry, looked up): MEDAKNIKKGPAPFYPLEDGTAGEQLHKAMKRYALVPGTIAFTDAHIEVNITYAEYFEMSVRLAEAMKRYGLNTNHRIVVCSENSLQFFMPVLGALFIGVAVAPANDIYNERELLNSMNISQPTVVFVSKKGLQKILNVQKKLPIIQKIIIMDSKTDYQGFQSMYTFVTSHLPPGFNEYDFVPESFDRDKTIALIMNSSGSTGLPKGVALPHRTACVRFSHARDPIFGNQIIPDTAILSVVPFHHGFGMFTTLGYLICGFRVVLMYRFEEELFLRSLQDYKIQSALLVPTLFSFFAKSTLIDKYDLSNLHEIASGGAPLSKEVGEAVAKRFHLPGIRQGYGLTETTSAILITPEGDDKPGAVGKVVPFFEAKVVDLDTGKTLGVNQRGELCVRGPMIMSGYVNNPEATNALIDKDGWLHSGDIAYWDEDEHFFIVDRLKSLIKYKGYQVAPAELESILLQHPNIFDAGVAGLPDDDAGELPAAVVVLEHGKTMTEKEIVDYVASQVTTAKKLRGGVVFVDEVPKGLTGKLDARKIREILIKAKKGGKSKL
A549 tox-2 – toxic to A549 ARE-Fluc cells in Nrf2 counterscreen. shares compounds with Nrf2 inh. A549 ARE-Fluc cells, cytotoxicity counterscreen. Potency, µM (top dose mostly 46.1 µM), hits mostly inhibitors. hit rate 2% among 1,400;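 note: cells exposed to compounds for 18 to 24 hours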
ARE-Fluc inh – Nrf2 inhibition confirmed, A549 ARE-luciferase | A549 ARE-firefly luciferase reporter, luminescence | shares compounds with Nrf2 inh | Potency, µM (series often up to 46.1 µM), actives largely listed as inhibitors | hit rate 74% among 1,400; note: nearly all actives have a fitted effect of over 65% in size
Numbers stand for hits; . = inactive; ? = inconclusive; / = no result shown; ! = not active in a repeat; [ ] = dose if it differs, or a comment. Most compounds without a hit are left out; they make up all but 2.4% or so of the library. Unless noted, calls come from the whole dose curve; as a rule, active = well fitted curve in the direction sought with a large enough effect; inconclusive = small, poorly fitted or top-dose-only effect, or another doubt; inactive = no such curve, though single readings can be large; an effect the other way counts as inactive or inconclusive.

SMILES	A549 tox-1	PINK1 expr mod	Epigenetic reg	Nrf2 activator	Nrf2 inh	FLuc enzyme inh	A549 tox-2	ARE-Fluc inh
CCOc1cc(Cl)c(S(=O)(=O)n2cc(C)nc2CC)cc1Cl	.	.	.	.	8.2µM	.	.	8.2µM
COc1cc(OC)c(/C=C/c2nccc3ccccc23)c(OC)c1	/	?	/	/	/	7.6µM	.	/
Cc1nnsc1C(=O)NC1CCCc2c1cnn2-c1ccc(F)cc1F (configuration not stated)	.	.	/	.	1.2µM	.	.	3.7µM
C[C@@H]1C[C@H]2[C@@H]3CCC4=CC(=O)C=C[C@]4(C)[C@@]3(F)[C@@H](O)C[C@]2(C)[C@@]1(O)C(=O)CO	.	/	.	.	0.0046µM	.	.	0.0052µM
Cc1cc(N(C)C)cc(C)c1/C=C/c1cc[n+](C)c2ccccc12	/	/	/	/	/	.	.	/
Cn1nccc1C(=O)NC1CCCc2c1cnn2-c1ccc(C(C)(C)C)cc1 (configuration not stated)	.	.	/	.	0.73µM	?	.	0.73µM
O=c1cnnc(N/N=C/c2ccccn2)[nH]1	.	.	.	.	?	.	.	12µM
N#Cc1cccc(S(=O)(=O)N2CCN(c3nc(-c4cccs4)nc4ccccc34)CC2)c1	.	.	/	/	.	/	/	/
CSC1SCC2C(=O)N(C)C(C(C)C)C(=O)OCC(NC(=O)c3cnc4ccccc4n3)C(=O)NC(C)C(=O)N(C)C1C(=O)N(C)C(C(C)C)C(=O)OCC(NC(=O)c1cnc3ccccc3n1)C(=O)NC(C)C(=O)N2C (configuration not stated)	?	.	/	.	0.0065µM	?	10µM	6.5µM
Cc1cccc(Nc2nc(-c3c(C)nc4ccccn34)cs2)c1	.	/	.	.	9.2µM	.	.	6.5µM
CCN(C(=O)c1cnc(N2CCOCC2)c2ccccc12)c1cc(C)ccc1C	.	.	.	.	/	/	/	/
CN(C)c1cc2c3ccccc3ccc2c2ccccc12	/	.	/	/	/	/	/	/
COc1cc(NC(=O)c2cc(-c3ccccc3)nc3c2cnn3C(C)C)cc(OC)c1OC	?	.	/	.	?	/	/	/
COc1ccc(Nc2nnc(SC(C(=O)Nc3cc(C)ccc3C)c3ccccc3)s2)cc1 (configuration not stated)	.	.	.	.	8.2µM	.	.	.
CCOc1ccc(Cn2c(CNS(=O)(=O)c3cccs3)nc3cccnc32)cc1	.	.	.	.	/	/	/	/
Cc1cc(C(=O)OCC(=O)N2CC(=O)Nc3ccccc32)c(C)n1-c1ccc(F)cc1	?	.	.	.	9.2µM	.	.	16µM
Cn1c(-c2ccc3ccccc3n2)[n+](C)c2ccccc21	.	.	.	.	?	/	/	/
Cc1nc(SCc2nc3ccc(Br)cc3[nH]2)c2oc3ccccc3c2n1	.	.	/	.	?	/	/	/
COc1ccc(N2CCN(C(=O)c3cc4c(=O)n(Cc5cccs5)ccc4nc3C)CC2)cc1	.	.	?	.	?	/	/	/
CN1C(C(=O)Nc2ccc(OC(F)(F)F)cc2)=CC(c2cccs2)=NS1(=O)=O	.	.	.	.	3.7µM!	.	.	/
COc1ccc(CCNC(=O)c2cccc([N+](=O)[O-])c2)cc1OC	.	.	/	.	2.59µM	.	.	3.66µM
O[C@@H]1[C@@H](O)C=C2CCN3Cc4cc5c(cc4[C@H]1C23)OCO5 (some centres not stated)	?	.	/	.	6.51µM	.	?	7.31µM
CCn1c(=O)c2cc(C(=O)N(CC(C)C)CC(C)C)sc2c2ccccc21	.	.	.	.	.	/	/	/
COc1ccc(-c2ocnc2C(=O)NCc2nn(-c3ccccc3)nc2C)cc1	.	.	.	.	2.9µM	.	.	5.8µM
COc1cc(-c2ccc3c(=O)c4ccccc4sc3c2)cc(OC)c1OC	.	.	/	?	.	/	/	/
SMILES	A549 tox-1	PINK1 expr mod	Epigenetic reg	Nrf2 activator	Nrf2 inh	FLuc enzyme inh	A549 tox-2	ARE-Fluc inh
CCn1cc(C(=O)N2CCN(c3cccc(Cl)c3)CC2)c(=O)c2cc(S(=O)(=O)N3CCOCC3)ccc21	.	.	.	.	?	/	/	/
Cn1c(-c2ccccn2)[n+](C)c2ccccc21	.	.	.	.	5.2µM	.	.	10µM
Cc1nc2ccccc2n1-c1nc(-c2ccco2)cc(C(F)(F)F)n1	?	.	.	.	4.6µM	.	?	5.8µM
C[C@H]1CN([C@@H](C)CO)C(=O)c2cccc(NS(=O)(=O)c3ccc(F)cc3)c2O[C@H]1CN(C)Cc1ccc(Cl)c(Cl)c1	.	.	/	.	5.17µM	.	?	18.4µM
COc1cc(OC)c(/C=C/c2ccccn2)c(OC)c1	/	/	/	/	/	.	.	6.5µM
CC1CN(CC(=O)NCCC2COc3ccccc3O2)Cc2cc(Cl)ccc2O1 (configuration not stated)	/	.	/	/	/	/	/	/
CC(=O)OC[C@@H]1O[C@@H](O/N=C2/C[C@@H](O)[C@@H](O)[C@@H]3[C@@H]4C(=O)N(C5CCCCC5)C(=O)[C@H]4CC[C@@H]23)[C@H](OC(C)=O)[C@H](OC(C)=O)[C@@H]1OC(C)=O	/	/	.[10.1 µM]	/	/	/	/	/
OCC[n+]1ccc(/C=C/c2c[nH]c3ccccc23)cc1	?	40µM	.	.	6.5µM	.	?	8.2µM
COc1cc(F)c(S(=O)(=O)N2CCN(S(=O)(=O)c3cccs3)CC2)c(F)c1	.	/	/	/	.	/	/	/
O=C(Oc1ccccc1F)c1nc(SCc2ccc(F)cc2)ncc1Cl	.	.	.	.	.	/	/	/
CCCCC(=O)O[C@]1(C(=O)CO)CC[C@H]2[C@@H]3CCC4=CC(=O)CC[C@]4(C)[C@H]3[C@@H](O)C[C@@]21C	.	.	.	.	0.0164µM	.	.	0.013µM
COC1=C(C(=O)c2ccccc2)C(=O)C2(CC=C(C)C)C[C@H](C(=O)OCC(F)(F)F)C(C)(C)[C@@]1(CC=C(C)C)C2=O (tested in a mixture with another compound)	/	/	.	/	/	/	/	/
O=C(COc1cccc2ccccc12)N1CCN(c2ccccc2)CC1	.	.	.	.	/	/	/	/
COc1ccc2c(c1)C(=O)[C@H](OC(=O)NCc1ccco1)[C@@H](c1ccc(OC)c(Br)c1)O2	/	/	.	/	/	/	/	/
Cc1ccc(C(=O)OCC(=O)NC(=O)c2cccn2C)cc1	.	.	.	.	1.3µM	.	.	1.64µM
O=C(/C=C/c1cccs1)NC(=S)Nc1ccc(S(=O)(=O)Nc2ccccc2C(F)(F)F)cc1	.	.	.	.	8.2µM	.	.	.
